Measurements reported in ChEMBL document CHEMBL3988442, “University of Dundee, Small-Polar-MMV Screening Library” (2021).
For part of these data: Entries with a potency or affinity are not part of this list.

How the values were obtained:
Parameters in all cases: scale not given: direction of the effect not stated beside the values
[1] = target: Protein translocase subunit SecA (Escherichia coli (strain K12)) (UniProt P10408); experiment: Assay to Identify E. coli SecA ATPase Inhibitors; format: functional; settings: 30 µM
Sequence of Protein translocase subunit SecA (Escherichia coli (strain K12)) (P10408 whole entry): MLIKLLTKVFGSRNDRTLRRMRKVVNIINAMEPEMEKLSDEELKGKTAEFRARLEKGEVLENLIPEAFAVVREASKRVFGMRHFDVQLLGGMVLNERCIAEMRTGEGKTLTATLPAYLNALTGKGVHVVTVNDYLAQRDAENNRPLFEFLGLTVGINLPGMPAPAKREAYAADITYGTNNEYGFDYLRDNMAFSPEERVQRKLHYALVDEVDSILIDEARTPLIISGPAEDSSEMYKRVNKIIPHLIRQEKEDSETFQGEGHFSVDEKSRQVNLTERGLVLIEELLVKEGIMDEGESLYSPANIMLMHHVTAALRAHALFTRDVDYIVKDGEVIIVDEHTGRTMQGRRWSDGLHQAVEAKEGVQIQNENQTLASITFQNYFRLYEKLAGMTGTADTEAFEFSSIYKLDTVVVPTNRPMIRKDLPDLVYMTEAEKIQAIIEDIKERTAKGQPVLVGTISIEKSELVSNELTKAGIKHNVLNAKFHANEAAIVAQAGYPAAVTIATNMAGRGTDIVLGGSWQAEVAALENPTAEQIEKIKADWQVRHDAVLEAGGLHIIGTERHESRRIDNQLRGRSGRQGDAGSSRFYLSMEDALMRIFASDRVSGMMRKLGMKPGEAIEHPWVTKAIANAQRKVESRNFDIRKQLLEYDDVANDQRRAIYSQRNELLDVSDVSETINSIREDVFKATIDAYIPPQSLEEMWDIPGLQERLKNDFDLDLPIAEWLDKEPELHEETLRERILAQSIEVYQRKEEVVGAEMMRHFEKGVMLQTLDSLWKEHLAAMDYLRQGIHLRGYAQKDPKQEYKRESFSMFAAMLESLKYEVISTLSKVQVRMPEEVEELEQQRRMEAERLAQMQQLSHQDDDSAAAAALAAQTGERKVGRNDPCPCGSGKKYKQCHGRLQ

[2] = target: T1, Ubiquitin-activating enzyme e1, putative (Leishmania donovani (strain BPK282A1)) (UniProt E9BSI1); experiment: Leishmania donovani Ubiquitin Activating Enzyme (LdE1); format: functional; settings: 30 µM
T1 sequence (whole entry): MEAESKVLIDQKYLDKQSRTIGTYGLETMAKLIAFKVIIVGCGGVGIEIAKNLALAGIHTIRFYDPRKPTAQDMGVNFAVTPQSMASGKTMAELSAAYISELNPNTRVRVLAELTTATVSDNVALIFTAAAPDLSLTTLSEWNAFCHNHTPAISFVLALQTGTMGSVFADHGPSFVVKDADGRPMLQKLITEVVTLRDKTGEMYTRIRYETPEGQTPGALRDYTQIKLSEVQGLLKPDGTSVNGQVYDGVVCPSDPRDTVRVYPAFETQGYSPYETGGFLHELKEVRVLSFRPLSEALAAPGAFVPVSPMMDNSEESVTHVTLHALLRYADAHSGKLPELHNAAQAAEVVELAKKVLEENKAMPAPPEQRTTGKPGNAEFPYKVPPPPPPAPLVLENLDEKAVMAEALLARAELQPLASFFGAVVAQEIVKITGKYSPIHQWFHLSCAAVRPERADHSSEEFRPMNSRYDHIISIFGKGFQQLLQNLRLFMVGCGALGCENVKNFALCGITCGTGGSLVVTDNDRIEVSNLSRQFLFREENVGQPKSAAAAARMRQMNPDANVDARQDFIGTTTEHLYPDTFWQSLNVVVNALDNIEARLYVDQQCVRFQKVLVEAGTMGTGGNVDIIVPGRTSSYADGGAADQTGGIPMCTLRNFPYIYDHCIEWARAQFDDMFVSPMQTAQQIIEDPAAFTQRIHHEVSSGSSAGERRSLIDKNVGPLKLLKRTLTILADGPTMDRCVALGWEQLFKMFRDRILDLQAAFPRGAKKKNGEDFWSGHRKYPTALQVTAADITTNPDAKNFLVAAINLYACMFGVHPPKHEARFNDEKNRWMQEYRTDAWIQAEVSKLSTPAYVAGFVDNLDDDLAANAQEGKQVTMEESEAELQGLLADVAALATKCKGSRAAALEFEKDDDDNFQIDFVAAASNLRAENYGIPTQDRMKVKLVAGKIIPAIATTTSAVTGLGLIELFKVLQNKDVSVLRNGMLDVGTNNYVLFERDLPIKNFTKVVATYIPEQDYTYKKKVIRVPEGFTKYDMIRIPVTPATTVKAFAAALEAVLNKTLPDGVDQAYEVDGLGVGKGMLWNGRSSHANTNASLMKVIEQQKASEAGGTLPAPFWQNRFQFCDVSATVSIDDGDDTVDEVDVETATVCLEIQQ

[3] = target: AMP-activated protein kinase, AMPK (Homo sapiens) (UniProt P54646+O43741+P54619+Q9UGJ0+Q9Y478+Q13131+Q9UGI9); experiment: AMP-dependent Kinase enzyme assay. An in vitro enzyme assay that detects ADP turnover that is directly proportional to AMPK activity. This uses naive AMPK that is activated during the assay with MK-8722; format: functional; settings: 30 µM
[4] = target: Sialic acid-binding Ig-like lectin 9 (Homo sapiens) (UniProt Q9Y336); experiment: Hs-Siglec9 ALPHAscreen SOP 20170721; settings: 10 µM
Sequence of Sialic acid-binding Ig-like lectin 9 (Homo sapiens) (Q9Y336 whole entry): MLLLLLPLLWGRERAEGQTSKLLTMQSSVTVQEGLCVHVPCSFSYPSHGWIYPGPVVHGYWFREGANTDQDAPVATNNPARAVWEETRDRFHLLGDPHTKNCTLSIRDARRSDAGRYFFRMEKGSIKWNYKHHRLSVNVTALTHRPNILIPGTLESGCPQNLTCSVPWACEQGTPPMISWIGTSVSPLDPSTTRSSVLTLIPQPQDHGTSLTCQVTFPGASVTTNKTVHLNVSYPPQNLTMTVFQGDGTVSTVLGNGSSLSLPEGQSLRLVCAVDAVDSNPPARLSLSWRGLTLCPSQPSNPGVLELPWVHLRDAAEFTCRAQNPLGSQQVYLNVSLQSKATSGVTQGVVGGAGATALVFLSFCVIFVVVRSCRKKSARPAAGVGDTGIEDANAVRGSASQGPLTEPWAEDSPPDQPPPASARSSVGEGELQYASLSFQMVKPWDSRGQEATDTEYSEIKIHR

Trypanosoma cruzi = experiment: Trypanosoma cruzi phosphomannomutase and mannose-1-phosphate guanylyltransferase assay; format: functional; settings: 10 µM
[5] = target: T2, Arginase-2, mitochondrial (Homo sapiens) (UniProt P78540); experiment: in vitro enzyme assay to detect the production of urea directly proportional to the activity of Arginase II; format: functional; settings: 33.3 µM; note: in the data most compounds retested in dose-response had high values
T2 sequence (whole entry): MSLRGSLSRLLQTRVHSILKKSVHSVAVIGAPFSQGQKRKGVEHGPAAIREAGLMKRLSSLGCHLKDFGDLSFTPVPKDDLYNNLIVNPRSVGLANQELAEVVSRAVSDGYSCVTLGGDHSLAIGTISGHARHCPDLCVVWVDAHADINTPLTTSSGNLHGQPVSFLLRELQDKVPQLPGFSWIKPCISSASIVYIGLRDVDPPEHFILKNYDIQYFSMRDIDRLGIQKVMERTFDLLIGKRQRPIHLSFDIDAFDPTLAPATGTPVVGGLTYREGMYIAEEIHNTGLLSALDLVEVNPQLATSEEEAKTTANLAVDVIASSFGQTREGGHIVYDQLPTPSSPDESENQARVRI

[6] = target: T3, Proteasome subunit beta (Trypanosoma cruzi) (UniProt O96673); experiment: Trypanosoma cruzi proteasome chymotrypsin-like activity (TcProtChymo) assay.; note: in the data most compounds retested in dose-response had high values; format: functional; settings: 9.37 µM
T3 sequence (whole entry): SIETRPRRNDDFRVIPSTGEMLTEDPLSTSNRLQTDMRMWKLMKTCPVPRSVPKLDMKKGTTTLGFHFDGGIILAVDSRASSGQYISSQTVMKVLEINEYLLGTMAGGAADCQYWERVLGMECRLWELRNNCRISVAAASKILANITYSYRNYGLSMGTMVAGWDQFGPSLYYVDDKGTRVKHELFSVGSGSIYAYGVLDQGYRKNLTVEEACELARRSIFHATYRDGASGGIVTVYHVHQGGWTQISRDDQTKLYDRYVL

Homo sapiens = species: Homo sapiens; experiment: To identify inhibition of the IFN signalling (Jak-Stat) pathway via expression of an eGFP reporter gene under the control of an IFN-stimulated response element (ISRE) containing MxA promoter.; format: functional; settings: 30 µM
[7] = target: T4, Tyrosyl-tRNA synthetase, putative (Trypanosoma cruzi (strain CL Brener)) (UniProt Q4DSP6); experiment: Trypanosoma cruzi tyrosyl tRNA synthetase (TcYRS) _High Tyrosine SOP; format: functional; settings: 30 µM; note: in the data most compounds retested in dose-response had high values
T4 sequence (whole entry): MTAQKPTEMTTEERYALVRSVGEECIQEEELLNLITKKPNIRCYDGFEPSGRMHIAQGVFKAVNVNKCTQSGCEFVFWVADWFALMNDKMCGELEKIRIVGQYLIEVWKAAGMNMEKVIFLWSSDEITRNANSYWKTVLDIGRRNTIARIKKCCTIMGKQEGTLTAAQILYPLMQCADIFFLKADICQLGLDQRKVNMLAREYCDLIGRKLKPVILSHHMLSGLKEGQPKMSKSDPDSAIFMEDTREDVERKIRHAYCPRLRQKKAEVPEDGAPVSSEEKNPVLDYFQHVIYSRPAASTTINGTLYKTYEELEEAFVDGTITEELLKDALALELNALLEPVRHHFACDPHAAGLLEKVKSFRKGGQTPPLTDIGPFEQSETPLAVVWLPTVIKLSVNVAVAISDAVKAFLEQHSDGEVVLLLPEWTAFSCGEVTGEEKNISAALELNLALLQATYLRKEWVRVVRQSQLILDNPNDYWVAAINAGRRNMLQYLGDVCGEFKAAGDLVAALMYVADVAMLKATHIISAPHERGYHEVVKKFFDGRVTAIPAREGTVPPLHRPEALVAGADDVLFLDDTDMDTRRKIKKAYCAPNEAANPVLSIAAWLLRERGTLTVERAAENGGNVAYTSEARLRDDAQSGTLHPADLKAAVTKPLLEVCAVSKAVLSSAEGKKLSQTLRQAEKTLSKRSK

[8] = target: T4, Tyrosyl-tRNA synthetase, putative (Trypanosoma cruzi (strain CL Brener)); experiment: Trypanosoma cruzi tyrosyl tRNA synthetase (TcYRS) SOP; format: functional; settings: 30 µM
[9] = target: Chromo domain-containing protein 1 (Saccharomyces cerevisiae (strain ATCC 204508 / S288c) (Baker's yeast)) (UniProt P32657); experiment: ScCHD-1 Enzyme Inhibition Assay; format: functional; settings: 30 µM; note: in the data most compounds retested in dose-response had high values
Sequence of Chromo domain-containing protein 1 (Saccharomyces cerevisiae (strain ATCC 204508 / S288c) (Baker's yeast)) (P32657 whole entry, the tested form may be a part): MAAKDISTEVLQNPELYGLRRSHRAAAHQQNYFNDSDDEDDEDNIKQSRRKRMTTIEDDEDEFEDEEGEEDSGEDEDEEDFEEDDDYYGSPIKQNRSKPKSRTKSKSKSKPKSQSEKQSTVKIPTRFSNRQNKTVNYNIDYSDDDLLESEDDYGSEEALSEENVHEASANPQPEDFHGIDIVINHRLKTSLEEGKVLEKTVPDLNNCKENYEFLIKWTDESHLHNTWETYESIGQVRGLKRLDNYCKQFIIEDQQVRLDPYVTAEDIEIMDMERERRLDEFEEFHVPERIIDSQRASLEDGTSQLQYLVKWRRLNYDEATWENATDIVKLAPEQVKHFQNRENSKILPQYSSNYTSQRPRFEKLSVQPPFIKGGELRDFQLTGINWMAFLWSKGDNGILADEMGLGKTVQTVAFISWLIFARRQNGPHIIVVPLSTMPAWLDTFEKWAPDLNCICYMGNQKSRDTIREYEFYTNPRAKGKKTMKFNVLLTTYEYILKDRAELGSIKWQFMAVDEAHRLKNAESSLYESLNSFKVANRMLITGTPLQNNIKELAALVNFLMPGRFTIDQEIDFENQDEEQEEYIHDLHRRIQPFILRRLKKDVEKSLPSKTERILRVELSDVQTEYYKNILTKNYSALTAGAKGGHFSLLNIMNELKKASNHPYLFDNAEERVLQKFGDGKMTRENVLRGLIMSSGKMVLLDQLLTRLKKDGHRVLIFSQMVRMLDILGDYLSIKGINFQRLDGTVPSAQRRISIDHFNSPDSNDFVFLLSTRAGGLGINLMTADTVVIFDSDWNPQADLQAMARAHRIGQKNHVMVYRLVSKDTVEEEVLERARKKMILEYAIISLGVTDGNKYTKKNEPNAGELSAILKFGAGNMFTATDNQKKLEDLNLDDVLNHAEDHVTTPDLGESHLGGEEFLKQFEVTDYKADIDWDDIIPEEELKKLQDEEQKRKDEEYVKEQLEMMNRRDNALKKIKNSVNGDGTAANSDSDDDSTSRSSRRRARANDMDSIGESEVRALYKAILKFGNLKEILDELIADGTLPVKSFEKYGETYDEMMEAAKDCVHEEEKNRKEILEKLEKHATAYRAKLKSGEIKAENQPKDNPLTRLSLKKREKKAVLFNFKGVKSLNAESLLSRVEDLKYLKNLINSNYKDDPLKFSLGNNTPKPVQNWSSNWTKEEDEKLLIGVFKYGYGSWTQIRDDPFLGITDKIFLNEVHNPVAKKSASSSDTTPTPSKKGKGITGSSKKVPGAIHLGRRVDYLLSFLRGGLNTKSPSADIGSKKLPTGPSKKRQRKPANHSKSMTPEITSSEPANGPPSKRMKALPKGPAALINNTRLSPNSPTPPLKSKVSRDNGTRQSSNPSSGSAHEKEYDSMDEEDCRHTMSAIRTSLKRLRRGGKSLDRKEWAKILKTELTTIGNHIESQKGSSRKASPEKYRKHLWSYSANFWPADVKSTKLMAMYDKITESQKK

| Compound | Percent Effect [1] [%] | Percent Effect [2] [%] | Percent Effect [3] [%] | Percent Effect [4] [%] | Percent Effect (Trypanosoma cruzi) [%] | Percent Effect [5] [%] | Percent Effect [6] [%] | Percent Effect (Homo sapiens) [%] | Percent Effect [7] [%] | Percent Effect [8] [%] | Percent Effect [9] [%] |
| --- | --- | --- | --- | --- | --- | --- | --- | --- | --- | --- | --- |
| CN1CCC(Cc2cc(Nc3ncccn3)ncn2)CC1 | -1.87 | 6.76 | 11.2 | 0.0242 | -1.98 | -1.16 | 2.34 | 6.81 | 4.3 | 9.09 | -10.4 |
| COCc1ccc(CN2CCC(O)(Cn3ccc4ncccc43)CC2)o1 | -1.21 | 2.67 | -2.95 | 1.83 | 5.51 | 0.233 | 9.07 | 7.16 | 2.13 | 3.85 | -6.45 |
| c1ccc(Cn2cc3c(n2)C(COCC2CC2)OCC3)nc1 (stereo unspecified) | 3.09 | 10.4 | -0.118 | -14.8 | -4.24 | 3.23 | 12.4 | 8.69 | 1.06 | 6.41 | -7.74 |
| Cc1noc(C)c1CN(C)C(=O)c1ccc(NC2CC2)nc1 | -1.87 | 15.8 | -5.49 | 6.74 | 1.59 | 2.88 | 5.84 | -7.41 | 9.36 | 18.5 | -4.25 |
| CNC(=O)c1cc2c(nc1NCC1CC1)CCN(c1ccncn1)CC2 | -4.02 | 1.33 | 11.9 | 4.48 | -1.57 | -4.05 | 9.61 | 35.2 | 1.06 | 0 | -5.29 |
| Cn1ccc(C(=O)N2CCC(Cc3cnc4[nH]ccc4c3)CC2)n1 | -2.94 | 6.76 | 13 | 2.89 | -0.395 | 1.16 | 7.64 | 7.58 | 4.3 | 14.3 | -4.7 |
